A short description of assay [1]: NCI Yeast Anticancer Drug Screen. Data for the rad50 strain (AID 155).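 Further: 0% = growth of vehicle-only cultures of the same strain.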 The following applies: S. cerevisiae rad50 strain growth inhibition, hits give high values. In a few lines: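 Vehicle-treated cultures provide the reference for the growth inhibition reported for compound-exposed, repair-deficient yeast.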
Assay [2] can be described thus: NCI Yeast Anticancer Drug Screen. Data for the mec2-1 strain (AID 157). Conditions: S. cerevisiae mec2-1 strain, hits give high values. In a few lines:
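Growth inhibition is read against vehicle-treated controls after compound exposure of the mec2-1 yeast strain, which is defective in DNA damage repair or cell cycle control.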

Assay [3] is described as follows: NCI Yeast Anticancer Drug Screen. Data for the sgs1 mgt1 strain (AID 161).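 Further: 0% = growth of cultures given vehicle only.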 Conditions: S. cerevisiae sgs1 mgt1 strain, hits give high values. In a few lines: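 Compounds are added to genetically altered yeast, and growth is compared with cultures given vehicle alone to give percent inhibition.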
Assay [4] in a line: NCI Yeast Anticancer Drug Screen. Data for the cln2 rad14 strain (AID 165).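 Further: 0% = growth equal to vehicle treated cultures.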 The following applies: S. cerevisiae cln2 rad14 strain, hits give high values. In a few lines:
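Growth inhibition, relative to vehicle-treated controls, is the read-out. The test organism is a yeast strain with defined genetic alterations, cln2 rad14.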

The nature of assay [5]: NCI Yeast Anticancer Drug Screen. Data for the bub3 strain (AID 167). The following applies: S. cerevisiae bub3 mutant strain, hits give high values. Summed up:
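Mutant yeast screening strain plus compound; vehicle-treated cultures serve as the 0% inhibition reference.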

Assay [6] can be described thus: NCI Yeast Anticancer Drug Screen. Data for the mlh1 rad18 strain (AID 175). The following applies: S. cerevisiae mlh1 rad18 strain growth inhibition, hits give high values. In a few lines:
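Cells of a genetically altered yeast strain, deficient in DNA damage repair, were treated with compound. Their growth was then compared with that of vehicle-treated cultures to give inhibition.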

The mark [7] stands for this setting: at 5.0 µM (retest, dose inferred, filed as 0.5).
Where [8] appears, read: at 50.0 µM (retest, dose inferred, filed as 5.0).

Each structure is given as a SMILES string. This is part of a sample that, as a whole, favours compounds with a hit. Of some 79,000 tested, about 15% had one in any assay. Values without a mark were called inactive. Calls of active or inactive are those of the source. No stated cut-off is given here; in the data, active means growth inhibition above about 70%; inactive means the rest.

On to `CC(=O)c1ccc(-[n+]2c(C)cc(-c3ccccc3)cc2C)cc1`, for which the growth inhibition is -11% in assay [1] (setting [7]); -1% in assay [1] (setting [8]); -15.4% in assay [1] (at 50.0 µM); -1% in assay [2] (setting [7]); -6% in assay [2] (setting [8]); -7.4% in assay [2] (at 50.0 µM). Further, the growth inhibition in assay [3] (setting [7]) was -19%; in assay [3] (setting [8]), -8%; in assay [3] (at 50.0 µM), -13.6%; in assay [4] (setting [7]), 3%; in assay [4] (setting [8]), -3%; in assay [4] (at 50.0 µM) it was 39.6%. Moreover, the growth inhibition is -4% in assay [5] (setting [7]); -1% in assay [5] (setting [8]); 15.7% in assay [5] (at 50.0 µM); -5% in assay [6] (setting [7]); -6% in assay [6] (setting [8]); 21.9% in assay [6] (at 50.0 µM).
As for `CC[C@@H](C)[C@@H]1NC(=O)C(NC(=O)C(CC(C)C)N(C)C(=O)C2CCCN2C(=O)C(C)O)C(C)OC(=O)C(Cc2ccc(OC)cc2)N(C)C(=O)C2CCCN2C(=O)C(CC(C)C)NC(=O)C(C)C(=O)C(C(C)C)OC(=O)C[C@H]1O` (stereo not given in full), the growth inhibition was 51% in assay [1] (setting [7]); 96% (active) in assay [1] (setting [8]); 81.3% (active) in assay [1] (at 50.0 µM); 73% (active) in assay [2] (setting [7]); 99% (active) in assay [2] (setting [8]); 83.5% (active) in assay [2] (at 50.0 µM). Further, the growth inhibition was 58% in assay [3] (setting [7]); 89% (active) in assay [3] (setting [8]); 83.2% (active) in assay [3] (at 50.0 µM); 43% in assay [4] (setting [7]); 74% (active) in assay [4] (setting [8]); 80.6% (active) in assay [4] (at 50.0 µM). The growth inhibition in assay [5] (setting [7]) is 28%; in assay [5] (setting [8]) it was 72% (active); in assay [5] (at 50.0 µM) it was 85.2% (active); in assay [6] (setting [7]) it was 50%; in assay [6] (setting [8]), 98% (active); in assay [6] (at 50.0 µM), 79.8% (active).
For `CCCCCCCCc1ccc(OCCN(CCCl)CCCl)cc1`, the growth inhibition in assay [1] (setting [7]) was 3%; in assay [1] (setting [8]), 99% (active); in assay [1] (at 50.0 µM) it was 98.7% (active); in assay [2] (setting [7]), -23%; in assay [2] (setting [8]) it was 100% (active); in assay [2] (at 50.0 µM), 99.4% (active). The growth inhibition in assay [3] (setting [7]) was -130%; in assay [3] (setting [8]), 99% (active); in assay [3] (at 50.0 µM), 99.1% (active); in assay [4] (setting [7]) it was -2%; in assay [4] (setting [8]) it was 99% (active); in assay [4] (at 50.0 µM), 99.3% (active). The growth inhibition in assay [5] (setting [7]) was -4%; in assay [5] (setting [8]) it was 99% (active); in assay [5] (at 50.0 µM) it was 99.2% (active); in assay [6] (setting [7]) it was 4%; in assay [6] (setting [8]), 99% (active); in assay [6] (at 50.0 µM) it was 99.2% (active).
Take `CC(CCc1ccccc1)NC(C)C(O)c1ccc(O)cc1` (stereo not given): the growth inhibition was 1% in assay [1] (setting [7]); 32% in assay [1] (setting [8]); 49% in assay [1] (at 50.0 µM); 4% in assay [2] (setting [7]); 55% in assay [2] (setting [8]); 28.6% in assay [2] (at 50.0 µM). Moreover, the growth inhibition in assay [3] (setting [7]) is 23%; in assay [3] (setting [8]), 66%; in assay [3] (at 50.0 µM), 52.2%; in assay [4] (setting [7]), 9%; in assay [4] (setting [8]), 42%; in assay [4] (at 50.0 µM) it was 68.3%. For the same molecule, the growth inhibition in assay [5] (setting [7]) is 9%; in assay [5] (setting [8]), 40%; in assay [5] (at 50.0 µM) it was 64.8%; in assay [6] (setting [7]), 45%; in assay [6] (setting [8]), 71% (active); in assay [6] (at 50.0 µM), 78.1% (active).
For the molecule `c1cs[c]([Hg][c]2cccs2)c1`, the growth inhibition was 99% (active) in assay [1] (setting [7]); 98% (active) in assay [1] (setting [8]); 99.7% (active) in assay [1] (at 50.0 µM); 99% (active) in assay [2] (setting [7]); 76% (active) in assay [2] (setting [8]); 99.5% (active) in assay [2] (at 50.0 µM). Further, the growth inhibition is 100% (active) in assay [3] (setting [7]); 97% (active) in assay [3] (setting [8]); 99.6% (active) in assay [3] (at 50.0 µM); 97% (active) in assay [4] (setting [7]); 97% (active) in assay [4] (setting [8]); 98% (active) in assay [4] (at 50.0 µM). In addition, the growth inhibition in assay [5] (setting [7]) was 100% (active); in assay [5] (setting [8]), 98% (active); in assay [5] (at 50.0 µM), 99.5% (active); in assay [6] (setting [7]), 99% (active); in assay [6] (setting [8]) it was 95% (active); in assay [6] (at 50.0 µM), 99.5% (active).
Turning to `O=C(OCCl)c1ccccc1`, the growth inhibition in assay [1] (setting [7]) was 11%; in assay [1] (setting [8]), -4%; in assay [1] (at 50.0 µM) it was 3.9%; in assay [2] (setting [7]), -1%; in assay [2] (setting [8]), -2%; in assay [2] (at 50.0 µM) it was -5.6%. For the same molecule, the growth inhibition in assay [3] (setting [7]) is -4%; in assay [3] (setting [8]), 1%; in assay [3] (at 50.0 µM), 13.5%; in assay [4] (setting [7]), 7%; in assay [4] (setting [8]) it was -4%; in assay [4] (at 50.0 µM), 45.5%. Also, the growth inhibition in assay [5] (setting [7]) was 8%; in assay [5] (setting [8]), 13%; in assay [5] (at 50.0 µM), -7.7%; in assay [6] (setting [7]), 6%; in assay [6] (setting [8]), 5%; in assay [6] (at 50.0 µM) it was 15.7%.
With `C/C(=N\Nc1ccccc1)C(CN(C)C)C(c1ccccc1)c1c(O)c2ccccc2oc1=O` (stereo not given), the growth inhibition in assay [1] (setting [7]) is 24%; in assay [1] (setting [8]) it was 24%; in assay [1] (at 50.0 µM), 88.2% (active); in assay [2] (setting [7]), 14%; in assay [2] (setting [8]), 14%; in assay [2] (at 50.0 µM), 86.2% (active). Also, the growth inhibition in assay [3] (setting [7]) is 16%; in assay [3] (setting [8]), 16%; in assay [3] (at 50.0 µM) it was 87.8% (active); in assay [4] (setting [7]) it was 5%; in assay [4] (setting [8]) it was 5%; in assay [4] (at 50.0 µM), 86% (active). Also, the growth inhibition in assay [5] (setting [7]) was 10%; in assay [5] (setting [8]) it was 10%; in assay [5] (at 50.0 µM), 83.6% (active); in assay [6] (setting [7]), 12%; in assay [6] (setting [8]), 12%; in assay [6] (at 50.0 µM), 86.5% (active).
For `COc1cc(C2c3cc4c(cc3[C@@H](Nc3ccc([N+](=O)[O-])cc3)C3COC(=O)[C@H]23)OCO4)cc(OC)c1O` (stereo not given in full), the growth inhibition in assay [1] (setting [7]) was 96% (active); in assay [1] (setting [8]), 96% (active); in assay [1] (at 50.0 µM) it was 84.4% (active); in assay [2] (setting [7]), 97% (active); in assay [2] (setting [8]), 97% (active); in assay [2] (at 50.0 µM), 91% (active). In addition, the growth inhibition is 49% in assay [3] (setting [7]); 98% (active) in assay [3] (setting [8]); 87.7% (active) in assay [3] (at 50.0 µM); 22% in assay [4] (setting [7]); 97% (active) in assay [4] (setting [8]); 86.6% (active) in assay [4] (at 50.0 µM). Moreover, the growth inhibition was 54% in assay [5] (setting [7]); 98% (active) in assay [5] (setting [8]); 87.2% (active) in assay [5] (at 50.0 µM); 95% (active) in assay [6] (setting [7]); 96% (active) in assay [6] (setting [8]); 88.5% (active) in assay [6] (at 50.0 µM).
Take `S=P(OC1CC2CCC1C2)(c1ccccc1)c1ccccc1` (stereo not given): the growth inhibition in assay [1] (setting [7]) is 83% (active); in assay [1] (setting [8]) it was 98% (active); in assay [1] (at 50.0 µM), -15.2%; in assay [2] (setting [7]), 90% (active); in assay [2] (setting [8]) it was 99% (active); in assay [2] (at 50.0 µM), 4.1%. The growth inhibition in assay [3] (setting [7]) is 86% (active); in assay [3] (setting [8]) it was 97% (active); in assay [3] (at 50.0 µM), -0.75%; in assay [4] (setting [7]), 87% (active); in assay [4] (setting [8]) it was 98% (active); in assay [4] (at 50.0 µM), 30.4%. Moreover, the growth inhibition in assay [5] (setting [7]) is 88% (active); in assay [5] (setting [8]), 97% (active); in assay [5] (at 50.0 µM), -10.6%; in assay [6] (setting [7]), 91% (active); in assay [6] (setting [8]), 99% (active); in assay [6] (at 50.0 µM), 1.2%.
On to `C/C(=N\NC(N)=O)C(CN1CCCCC1)C(c1ccccc1)c1c(O)c2ccccc2oc1=O` (stereo not given), for which the growth inhibition was 14% in assay [1] (setting [7]); 14% in assay [1] (setting [8]); 82.7% (active) in assay [1] (at 50.0 µM); 15% in assay [2] (setting [7]); 15% in assay [2] (setting [8]); 83% (active) in assay [2] (at 50.0 µM). Also, the growth inhibition in assay [3] (setting [7]) is 6%; in assay [3] (setting [8]), 6%; in assay [3] (at 50.0 µM), 87.6% (active); in assay [4] (setting [7]) it was 0%; in assay [4] (setting [8]), 0%; in assay [4] (at 50.0 µM), 72.8% (active). Further, the growth inhibition in assay [5] (setting [7]) was 17%; in assay [5] (setting [8]), 17%; in assay [5] (at 50.0 µM), 79% (active); in assay [6] (setting [7]), 17%; in assay [6] (setting [8]), 17%; in assay [6] (at 50.0 µM), 81.5% (active).

These data come from PubChem BioAssay (NCI).
